The supplement of paper PMC10981050
Values joined by “and” are separate entries in the source; they are usually repeats but may differ in a detail not shown here. Equal entries are not always repeated. Structures can show the parent of a compound that is named as a salt.

Columns and labels:
Assay in all cases: cell viability relative to vehicle control; higher = less cytotoxic
Details in all cases: 10 µM
[1] = tested on: K562
Procedure, shortened: (§1)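 Four leukaemia lines, as CRISPR-edited mutant clones and isogenic wild-type clones, were tested against Selleck bioactive, kinase and epigenetic probe libraries after removal of identity-inconsistent compounds. Cells were exposed to a single 10 µM dose for 48 h, and CellTiter-Glo luminescence was then read. Viability was calculated relative to the on-plate vehicle control.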

[2] = tested on: MARIMO
Procedure, shortened: as §1

[3] = tested on: MOLM14
Procedure, shortened: as §1

[4] = tested on: OCI-AML2
Procedure, shortened: as §1

Compound	cell viability ([1]; SRSF2 genotype: SRSF2 P95H/wt)	cell viability ([1]; SRSF2 genotype: SRSF2 wt/wt) [%]	cell viability ([2]; SRSF2 genotype: SRSF2 P95H/wt) [%]	cell viability ([2]; SRSF2 genotype: SRSF2 wt/wt) [%]	cell viability ([3]; SRSF2 genotype: SRSF2 P95H/wt) [%]	cell viability ([3]; SRSF2 genotype: SRSF2 wt/wt) [%]	cell viability ([4]; SRSF2 genotype: P95H/wt) [%]	cell viability ([4]; SRSF2 genotype: wt/wt) [%]
C[C@H](CCC(=O)O)[C@H]1CC[C@H]2[C@@H]3[C@H](O)C[C@@H]4C[C@H](O)CC[C@]4(C)[C@H]3C[C@H](O)[C@]12C [Sodium cholate]	103% and 101%	94.5	88.2	96.6	89.8	93.4	88	96.5
COc1cc2c3cc1Oc1c(OC)c(OC)cc4c1[C@@H](Cc1ccc(O)c(c1)Oc1ccc(cc1)C[C@@H]3N(C)CC2)N(C)CC4 [Berbamine]	62.8% and 49.4%	57.5	72.7	67.2	72.8	67.6	39.3	54.9
OC1OC[C@@H](O)[C@@H](O)[C@@H]1O (stereo partly drawn) [D(-)-Arabinose]	111% and 100%	118	110	109	100	111	116	117
Cc1ccc(S(=O)(=O)OCC(=O)Nc2ccc(C(=O)O)c(O)c2)cc1	95.9% and 95.6%	97.9	95.7	102	99.7	101	94.2	101
O=C1C[C@@H](c2ccc(O)c(O)c2)Oc2cc(O)cc(O)c21 [Eriodictyol]	98.5% and 97.3%	108	88.6	96.1	112	104	96.8	95.2
C[n+]1cc2c3c(ccc2c2ccc4cc5c(cc4c21)OCO5)OCO3 [Sanguinarine chloride]	0.68% and 0.46%	0.74	0.3	0.38	0.25	0.34	0.31	0.29
C/C=C1\[C@H]2C=C(C)C[C@]1(N)c1ccc(=O)[nH]c1C2 [(-)-Huperzine A (HupA)]	105% and 103%	108	103	103	115	110	109	103
O=C(O)CSCC(=O)NC1CCSC1=O (stereo not given) [Erdosteine]	101% and 96.3%	97.8	101	102	97.8	98	89.9	96.9
CCCN(CCC)CCc1cccc2c1CC(=O)N2 [Ropinirole HCl]	98.9% and 97.5%	95.9	103	100	103	102	100	89.4
CCOc1ccccc1OC(c1ccccc1)C1CNCCO1 (stereo not given) [Reboxetine mesylate]	94.5% and 93.4%	90.7	81.9	91.7	92.2	95.8	70.1	97.4
COc1ccc([C@]2(C#N)CC[C@@H](C(=O)O)CC2)cc1OC1CCCC1	96.5% and 91.9%	99.1	93.8	110	94.8	100	95.6	102
CCc1ccc(CCOc2ccc(CC3SC(=O)NC3=O)cc2)nc1 (stereo not given) [Pioglitazone (Actos)]	98.5% and 116%	109	104	103	102	108	111	103
CC(NCCc1ccc(O)cc1)C(O)c1ccc(O)cc1 (stereo not given) [Ritodrine hydrochloride (Yutopar)]	106% and 102%	96.3	100	106	98.6	99.8	104	107
O=C1CCc2ccc(OCCCCN3CCN(c4cccc(Cl)c4Cl)CC3)cc2N1 [Aripiprazole (Abilify)]	90.5% and 93%	93.2	86.8	80.1	86.5	98	47.1	75.5
COC(c1ccccc1)(c1ccccc1)[C@H](Oc1nc(C)cc(C)n1)C(=O)O [Ambrisentan]	103% and 96.5%	98.8	95.2	109	102	103	102	105
Cc1cc(C)c(-c2csc(NC(=O)c3ccccc3)n2)c(C)c1	58.4% and 51.8%	51	35.1	31.6	45	40.5	39.5	27.5
COC(=O)[C@H](CC(C)C)NC(=O)c1ccc(NC[C@@H](N)CS)cc1-c1cccc2ccccc12 [GGTI 298 TFA salt]	7.41% and 14.8%	31.9	55	51.1	41	50.6	40.6	37.7
C=C1CCC2C(C)(COC(=O)CCC(=O)O)C(OC(=O)CCC(=O)O)CCC2(C)C1C=CC1=CCOC1=O (stereo not given) [Dehydroandrographolide Succinate]	114% and 108%	111	101	101	109	107	106	105
CCC1=C[C@@H]2CN(C1)Cc1c([nH]c3ccccc13)[C@@](C(=O)OC)(c1cc3c(cc1OC)N(C)[C@H]1[C@@](O)(C(=O)OC)[C@H](OC(C)=O)[C@]4(CC)C=CCN5CC[C@]31[C@@H]54)C2 [Vinorelbine Tartrate]	15% and 35%	31.6	7.46	7.57	0.68	0.99	1.63	3.83
CC(C)OC(=O)[C@H](C)N[P@](=O)(OC[C@H]1O[C@@H](n2ccc(=O)[nH]c2=O)[C@](C)(F)[C@@H]1O)Oc1ccccc1 [Sofosbuvir(PSI-7977)]	103% and 102%	95.8	98.3	111	102	107	94	107
